# Only a selection was taken, and hits are over-represented in it overall.
# MBNL1 CUG block – MBNL1-poly(CUG) RNA binding inhibition; Potency, µM (doses to about 57.5 µM), without a hit: at the highest dose activity change, negative = inhibition, usual class: inhibitors; AID 2675; 280,000 tested, 0.036% active; TR-FRET MBNL1-His/biotin-(CUG)12 binding, 665/545 ratio; Q9NR56; active = well fitted inhibition curve with a large enough effect in the signal ratio, with a control signal flat, not every such curve was filed as active; inconclusive = small, poorly fitted or top-dose-only effect, or effect the other way, or a change in a side signal; inactive = no such curve, though single readings can be large or run the other way; the % refers to the signal ratio; note: potency is the fitted concentration of half-maximal effect; % is set by controls: 0 for no effect and ±100 for the full control effect
# Target sequence (Q9NR56 whole entry, looked up): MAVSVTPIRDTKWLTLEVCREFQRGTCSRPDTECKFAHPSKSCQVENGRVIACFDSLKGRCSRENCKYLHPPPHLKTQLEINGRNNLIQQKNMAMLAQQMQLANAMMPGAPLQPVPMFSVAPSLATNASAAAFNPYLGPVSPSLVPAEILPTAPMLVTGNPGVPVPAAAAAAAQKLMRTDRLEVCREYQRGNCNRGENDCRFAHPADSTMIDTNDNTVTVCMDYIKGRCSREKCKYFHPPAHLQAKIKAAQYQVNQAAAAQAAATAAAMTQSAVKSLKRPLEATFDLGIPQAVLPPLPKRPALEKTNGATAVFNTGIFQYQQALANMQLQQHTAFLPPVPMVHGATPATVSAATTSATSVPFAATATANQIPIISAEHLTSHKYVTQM
#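 His-tagged MBNL1 binding to biotinylated (CUG)12 RNA was measured by TR-FRET using terbium anti-His antibody (0.055 ng/ul final) and streptavidin-XL665 (5 nM final). Compounds were titrated 92 nM to 58 uM; 60 min at room temperature.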
# NPSR antag – neuropeptide S receptor (human) antagonism, cAMP; AID 1461; 220,000 tested, 1% active; CHO-NPSR cells, cAMP TR-FRET, antagonist mode; Potency, µM (highest dose often 38.3 µM), inactives show top-dose activity change, negative = inhibition, usual class: inhibitors; Q6W5P4; note: potency is the fitted concentration of half-maximal effect; % is set by controls: 0 for no effect and ±100 for the full control effect; nearly all actives have a fitted effect of over 50% in size
# IMPase Li inh – membrane-permeable IMPase blocker, potentiated with lithium; Potency, µM (top dose mostly 59.4 µM), for inactives: at the highest dose activity, negative = IMPase inhibition, actives largely listed as inhibitors; CHO-M1 cells, IP1 TR-FRET (IP-One), carbachol + lithium; 210,000 tested, 0.35% active;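 note: IP1 builds up when IMPase is blocked and the TR-FRET signal falls; potency is the fitted concentration of half-maximal effect; plate controls were basal vehicle for no effect and high inhibitor control for full effect; nearly all actives have a fitted effect of over 50% in size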
#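 CHO-M1, 2000 cells/well, 16–30 h culture; cpd + low Li+, 30 min 37C; lysis with d2-IP1/Eu-anti-IP1 Ab, 10 min RT; TR-FRET 665/620 ratio and 620 channel; AC50 via Hill.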
# RGS12 GoLoco inh – blocks human Gai1 binding to RGS12 GoLoco peptide, red readout; P63096; Gai1:RGS12 GoLoco peptide FP, rhodamine, 10 min; 230,000 tested, 0.44% active; Potency, µM (top dose mostly 61.6 µM), for the others: at the highest dose activity, negative = inhibition, actives largely listed as inhibitors; active = well fitted inhibition curve with a large enough effect, not every such curve was filed as active; inactive = no such curve, though single readings can be large or run the other way; note: potency is the fitted concentration of half-maximal effect; % is set by controls: 0 for no effect and ±100 for the full control effect; nearly all actives have a fitted effect of over 30% in size
# Target sequence (P63096 whole entry, looked up): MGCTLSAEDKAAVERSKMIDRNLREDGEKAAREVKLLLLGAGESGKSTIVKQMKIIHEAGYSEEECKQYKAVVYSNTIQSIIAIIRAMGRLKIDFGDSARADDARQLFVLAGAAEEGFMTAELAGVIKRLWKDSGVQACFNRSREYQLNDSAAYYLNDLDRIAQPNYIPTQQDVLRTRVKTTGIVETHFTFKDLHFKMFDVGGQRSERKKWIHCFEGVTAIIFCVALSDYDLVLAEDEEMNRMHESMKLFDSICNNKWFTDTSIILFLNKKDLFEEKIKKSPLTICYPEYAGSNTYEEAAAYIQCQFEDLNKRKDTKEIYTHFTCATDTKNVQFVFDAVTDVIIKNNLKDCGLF
# Tb PFK block – blocks T. brucei phosphofructokinase; O15648; Potency, µM (highest dose often 57.5 µM), for inactives: at the highest dose activity, negative = inhibition, usual class: inhibitors; T. brucei PFK, ADP-Glo luminescence; 330,000 tested, 0.17% active;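 note: potency is the fitted concentration of half-maximal effect; 0% = uninhibited 1x PFK enzyme wells and -100% = no-enzyme wells; nearly all actives have a fitted effect of over 60% in size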
#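 In TEA buffer at pH 8.0 with 5 mM MgCl2, enzyme (1.25 nM) converted F6P (0.5 mM) and ATP (0.1 mM) for 45 min at room temperature. ADP product was read by luciferase luminescence.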
# MBNL1-CUG FRET – MBNL1-poly(CUG) RNA binding inhibition confirmed. Potency, µM (series often up to 57.6 µM), for inactives: at the top dose activity change, negative = inhibition, most hits filed as inhibitors. AID 493199. TR-FRET MBNL1-His / biotin-(CUG)12 binding, 60 min. 140 tested, 50% active. shares compounds with MBNL1 CUG block
# MBNL1 AlphaScrn – MBNL1-CUG RNA binding inhibition, AlphaScreen validation | Potency, µM (highest dose often 57.7 µM), for the others: at the top dose activity, negative = inhibition, hits mostly inhibitors | AID 493205 | 140 tested, 30% active | shares compounds with MBNL1 CUG block | AlphaScreen MBNL1-His / biotin-(CUG)12 binding
# Menin-MLL HTRF – hit in HTRF counterscreen for MBNL1-poly(CUG) binding inhibitors; shares compounds with MBNL1 CUG block; His-Menin/biotin-MLL peptide TR-FRET counterscreen; Potency, µM (titrated, usually from 57.6 µM), inactives show top-dose activity, negative = inhibition, usual class: inhibitors; 120 tested, 20% active; AID 651843
# * hit, by the source's call; ? = inconclusive; · = no result given; [ ] = remark or other dose. Unless noted, calls come from the whole dose curve; as a rule, active = well fitted curve in the direction sought with a large enough effect; inconclusive = small, poorly fitted or top-dose-only effect, or another doubt; inactive = no such curve, though single readings can be large; an effect the other way counts as inactive or inconclusive.
SMILES,MBNL1 CUG block,NPSR antag,IMPase Li inh,RGS12 GoLoco inh,Tb PFK block,MBNL1-CUG FRET,MBNL1 AlphaScrn,Menin-MLL HTRF
N#Cc1cccc(-c2nc3cnc(N4CCOCC4)nc3n(Cc3ccc(F)cc3)c2=O)c1,·,·,1.7%,0.3%,·,·,·,·
O=C(OCC1OC(OC(=O)c2cc(O)c(O)c(OC(=O)c3cc(O)c(O)c(O)c3)c2)[C@@H](OC(=O)c2cc(O)c(O)c(OC(=O)c3cc(O)c(O)c(O)c3)c2)C(OC(=O)c2cc(O)c(O)c(OC(=O)c3cc(O)c(O)c(O)c3)c2)C1OC(=O)c1cc(O)c(O)c(OC(=O)c2cc(O)c(O)c(O)c2)c1)c1cc(O)c(O)c(OC(=O)c2cc(O)c(O)c(O)c2)c1 (stereo partly drawn),·,·,?,-14.2%,·,0.41µM*,0.0291µM*,·
COC(=O)c1ccc(-c2csc(NC(=O)c3c(C)noc3C)n2)cc1,·,·,·,·,-0.3%,·,·,·
COC(=O)c1cccc(NC(=O)c2ccc[n+]([O-])c2)c1,39.8µM*,·,·,·,2.1%,-24.1%,?,-0.5%
Cc1cc(N)c2cc(NC(=O)Nc3ccc4nc(C)cc(N)c4c3)ccc2n1,·,·,2.7%,14.9%[14.2 µM],·,·,·,20.6µM*
CC(=O)N1CC[C@@H]2CC(=O)CC[C@@H]21,·,·,4.0%,2.9%[136 µM],·,·,·,·
CC(C)Oc1ccc(C2NC(=O)c3ccccc3O2)cc1 (stereo not drawn),-1.3%,·,·,·,-3.3%,·,·,·
CCOC(=O)C1(CCOc2ccccc2)CCN(Cc2ccc(-n3cccn3)cc2)CC1,11.2µM*,32.8%,22.8%,5.3%,-0.5%,6.51µM*,?,-46.3%
COc1cc2c(-c3ccc(O)cc3)nc3c(c(C)nn3-c3ccccc3)c2cc1OC,·,-21.8%,10.1%,3.3%,?,·,·,·
O=C(NC1CCCCC1)c1ccccc1NC(=O)C1CC(=O)N(c2ccccc2)C1 (stereo not drawn),39.8µM*,-17.3%[46.1 µM],4.6%,0.8%,-1.8%,-10.1%,-5.0%,1.7%
O=C1CCCCN1CCC(=O)N1CCCC(N2CCN(c3ccccc3)CC2)C1 (stereo not drawn),4.3%,·,·,·,1.2%,·,·,·
C/C1=C2N=C(/C=C3N=C(/C(C)=C4\[N-]C(C)(C5N=C1C(C)(CCC(=O)NCC(C)OP(=O)([O-])O[C@H]1C(O)C(n6cnc7cc(C)c(C)cc76)O[C@@H]1CO)C5CC(N)=O)C(C)(CC(N)=O)C4CCC(N)=O)C(C)(CC(N)=O)C\3CCC(N)=O)C(C)(C)C/2CCC(N)=O.[CH2-]C1OC(n2cnc3c(N)ncnc32)C(O)C1O.[Co] (stereo partly drawn),·,·,1.2%,21.5%,·,0.116µM*,5.17µM*,·
CC1=NN(c2cccc(C(=O)O)c2)C(=O)/C1=C\C=C\c1ccco1,9.3%,?,8.8%,-24.2%,21.3µM*,·,·,·
CCC(CC)c1nnc(NC(=O)CN2C(=O)NC3(CCCC3)C2=O)s1,0.6%,·,·,·,0.8%,·,·,·
O=C(CCO)c1ccc(O)cc1,25.1µM*,-19.0%,2.5%,-13.4%,?,?,?,-0.3%
Cc1cc2ccccc2n1CCNC(=O)c1ccccc1,43.5%,-22.4%[46.1 µM],?,1.1%,6.0%,·,·,·
N#Cc1c(N2CCCC2)nc(N)c2c(N)nc(N3CCCC3)cc12,·,-7.2%[46.1 µM],-9.2%[38.3 µM],-2.1%,-0.3%,5.17µM*,0.651µM*,21.8%
Cc1ccc(-c2cc(-c3ccccc3C)[nH]n2)c(O)c1,20µM*,?,24.3%,-11.4%,0.4%,4.8%,3.7%,-2.5%
COc1ccc(C(=N/O)/C(=N/O)c2ccc(OC)cc2)cc1,-1.9%,-8.1%[46.1 µM],25.0%[38.3 µM],5.0%,1.0%,·,·,·
O=C(O)CCC(O)=C1S(=O)(=O)OCCOS1(=O)=O,·,·,-1.5%,2.3%[14.2 µM],·,·,·,·
Nc1c(N(CCC2=CCCCC2)C(=O)c2ccccc2F)c(=O)[nH]c(=O)n1Cc1ccccc1,·,·,·,·,-0.3%,·,·,·
CN(C)CCN1C(=O)C(O)=C(C(=O)c2cc3ccccc3o2)C1c1cccc(Br)c1 (stereo not drawn),114.2%,?,11.2µM*,5.5%,0.2%,·,·,·
COCCn1c(=O)c(-c2cccc(C#N)c2)nc2cnc(N3CCOCC3)nc21,·,·,-1.1%,20µM*,·,·,·,·
O=C(Nc1cc(C(=O)Nc2ccc(S(=O)(=O)O)cc2S(=O)(=O)O)cc(C(=O)Nc2ccc(S(=O)(=O)O)cc2S(=O)(=O)O)c1)Nc1cc(C(=O)Nc2ccc(S(=O)(=O)O)cc2S(=O)(=O)O)cc(C(=O)Nc2ccc(S(=O)(=O)O)cc2S(=O)(=O)O)c1,·,-10.7%[46.1 µM],-15.3%,116.9%,·,20µM*,28.2µM*,·
CCN1C(=O)/C(=C2\SC(=S)N(CCCOC)C2=O)c2ccccc21,1.1%,4.8%[46.1 µM],0.7%[38.3 µM],12.8%,0.5%,·,·,·
SMILES,MBNL1 CUG block,NPSR antag,IMPase Li inh,RGS12 GoLoco inh,Tb PFK block,MBNL1-CUG FRET,MBNL1 AlphaScrn,Menin-MLL HTRF
CC(=O)c1cccc(NC(=O)Nc2cccnc2)c1,25.1µM*,-7.1%[46.1 µM],3.1%,5.4%,-1.9%,25.9µM*,1.5%,?
C=C(C)C1CC=C(C)C(OC(C)=O)C1 (stereo not drawn),·,·,4.9%,0.6%,·,·,·,·
O=C1OC(CO)C(O)C(O)C1O (stereo not drawn),·,·,10.8%,5.7%,·,·,·,·
Cc1cc(C(=O)NC2CCCN(Cc3ccc(Cl)cc3)C2)n(C)n1 (stereo not drawn),2.7%,·,·,·,-4.2%,·,·,·
CC(=O)Nc1nc(C)c(-c2nc3ccc([N+](=O)[O-])cc3[nH]2)s1,?,·,·,·,-7.9%,·,·,·
O=C(Oc1ccccc1)N1CCC[C@@]2(CCN(c3ccccn3)C2)C1,·,·,-4.2%,-4.6%,·,·,·,·
N#Cc1cc([N+](=O)[O-])ccc1NC(=O)CSc1n[nH]c(=O)n1C1CC1,·,·,·,·,-2.9%,·,·,·
Cc1ccc(/C=c2/sc3n(c2=O)CCCN=3)o1,35.3%,-7.7%[46.1 µM],7.1%,-10.7%,-5.7%,?,-12.9%,34.6%
CC1(C)Cc2ccccc2-c2nc(NN)[nH]c(=O)c21,0.9%,·,·,·,-2.2%,·,·,·

# Screening results deposited in PubChem by National Center for Advancing Translational Sciences (NCATS).
